According to ChEMBL document CHEMBL1157539, “Thousands of chemical starting points for antimalarial lead identification” (Nature, 2010):

Columns and labels:
Assay type in all cases: functional
[1] = tested on: Plasmodium falciparum; experiment: GSK_TCMDC: Inhibition of Plasmodium falciparum 3D7 in whole red blood cells, using parasite LDH activity as an index of growth. Test compounds present at 2uM
[2] = tested on: Plasmodium falciparum; experiment: GSK_TCMDC: Inhibition of Plasmodium falciparum Dd2 in whole red blood cells, using parasite LDH activity as an index of growth. Test compounds present at 2uM
[3] = tested on: HepG2; experiment: GSK_TCMDC: Percent inhibition of human HepG2 cell line. Test compounds present at 10uM.

Compound	Inhibition [1]	Inhibition [2]	Inhibition [3]
CCNc1cc(C)nc(Nc2ccc(NC(=O)c3cccs3)cc2)n1	100%	50%	21%
CCOc1ccc2[nH]c(C)cc(=NN=Cc3ccccc3Cl)c2c1	100%	100%	11%
CCCC(=O)Nc1ccc(Cl)c(NC(=O)COc2cc(C)ccc2C(C)C)c1	87%	67%	2%
O=C(NCCCN1CCN(c2cccc(Cl)c2)CC1)c1ccc(-c2nc3cc(Cl)c(Cl)cc3[nH]2)cc1	98%	95%	3%
COc1c(C2CCN(CCCCNC(=O)c3noc(-c4ccc(C#N)cc4)n3)CC2)ccc2c1CCCC2	99%	0%	32%
CCCC(CNCc1cccc(C)c1)CNc1cc(=O)c2ccccc2[nH]1 (stereo not drawn)	99%	89%	0%
Cc1[nH]c(C)c(-c2ccc(OCCCc3ccccn3)cc2)c(=O)c1Br.Cl	98%	97%	0%
CC(C)[C@H](NC(=O)c1ccc(O)c(-c2cccc(C(F)(F)F)c2)c1)C(=O)NC1CCCc2ccccc21 (stereo partly drawn)	82%	25%	2%
COc1ccc(C(=O)N2CCC3(CC2)C(=O)N(CC(=O)NCC2CCCCC2)CN3c2ccccc2)cc1	100%	99%	18%
CC(CCc1ccccc1)NCC(O)c1cccc(C(F)(F)F)c1.Cl (stereo not drawn)	99%	98%	18%
Cn1c(NC(=O)C2CCCN(C(=O)c3ccc(O)c(-c4ccc(Cl)c(Cl)c4)c3)C2)nc2ccccc21 (stereo not drawn)	98%	99%	0%
